{"source": "PubChem BioAssay AID431", "about": "(Sanford-Burnham Center for Chemical Genomics, 2006)", "note": "Among all 63,000 compounds or so, about 1,100 (1.7%) were called active.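 Rule for the calls: active = compounds whose percent cytotoxicity in the single-dose primary screen, scaled between solvent and toxic-drug controls, exceeds 50; inactive = the rest.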 Many of the other results were omitted from the sample, so actives are more common in it than they were. Results with a measured potency or affinity are listed apart."}
{"assay": "viability loss of HPDE-C7K cells – cell-based, fluorescence, HTS, primary screen (AID 431);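 note: 0% = DMSO solvent wells and 100% = doxorubicin-treated wells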", "conditions": "HPDE-C7K KRASV12 cells, Alamar Blue viability, 48 h; at 10 µM; hits give high values"}
{"compound": "CCC(=O)NCCC(c1ccco1)c1ccccc1OC", "note": "(stereo unspecified)", "cytotoxicity": "-5.9% (inactive)"}
{"compound": "COc1ccc(OC(=O)c2cc3ccccc3o2)cc1", "cytotoxicity": "12.8% (inactive)"}
{"compound": "COCCCNC(=O)CCn1c(=O)c2ccccc2n(CC(=O)Nc2ccccc2C)c1=O", "cytotoxicity": "1.7% (inactive)"}
{"compound": "Cc1cc(C2N=C(N)Nc3nc4ccccc4n32)c(C)n1-c1ccccc1Cl", "note": "(stereo unspecified)", "cytotoxicity": "5.7% (inactive)"}
{"compound": "Cc1cc(NC(=O)CN2CCN(c3ncccn3)CC2)no1", "cytotoxicity": "-2.6% (inactive)"}
{"compound": "CN1CCN(C(c2cccnc2)c2ccc3cccnc3c2O)CC1", "note": "(stereo unspecified)", "cytotoxicity": "-15.1% (inactive)"}
{"compound": "O=C(OCCN(C1=NS(=O)(=O)c2ccccc21)c1ccc(Cl)cc1)c1ccco1", "cytotoxicity": "-16.8% (inactive)"}
{"compound": "CC1C(=O)C(C)C(c2cccs2)NC1c1cccs1", "note": "(stereo unspecified)", "cytotoxicity": "-4.9% (inactive)"}
{"compound": "N#CCc1ccc(NS(=O)(=O)c2ccc(N3CCCC3=O)cc2)cc1", "cytotoxicity": "-0.7% (inactive)"}
{"compound": "CN(C)CC(C(=O)c1ccccc1)c1ccccc1", "note": "(stereo unspecified)", "cytotoxicity": "100% (active)"}
{"compound": "COC(=O)c1cc(NC(=O)C2CC=CCC2C(=O)O)cc(C(=O)OC)c1", "note": "(stereo unspecified)", "cytotoxicity": "-9.5% (inactive)"}
{"compound": "S=c1[nH]nc(Cc2c[nH]c3ccccc23)o1", "cytotoxicity": "1.2% (inactive)"}
{"compound": "Cc1cc(C(=O)CN2C(=O)NC(C)(c3cccc(Br)c3)C2=O)c(C)n1Cc1ccco1", "note": "(stereo unspecified)", "cytotoxicity": "17% (inactive)"}
{"compound": "COc1cc(C)c(CNc2ccc(OC)c(OC)c2)cc1C", "cytotoxicity": "21.6% (inactive)"}
{"compound": "O=C(COn1nnc2ccc(Cl)cc21)NCc1ccccc1", "cytotoxicity": "3.7% (inactive)"}
{"compound": "CC1(C)Cc2c(c(N3CCCC3)nc3sc4c(N5CCN(CCO)CC5)ncnc4c23)CO1", "cytotoxicity": "67.8% (active)"}
{"compound": "Oc1ccccc1-c1cc(-c2ccccc2Cl)[nH]n1", "cytotoxicity": "15.9% (inactive)"}
{"compound": "CC(C)OCCCN1C(=O)c2[nH]nc(-c3ccccc3O)c2C1c1cccc(Cl)c1", "note": "(stereo unspecified)", "cytotoxicity": "-4.9% (inactive)"}
{"compound": "c1coc(-c2nc3ccccc3nc2-c2ccco2)c1", "cytotoxicity": "-6.2% (inactive)"}
{"compound": "CCOC(=O)N1CCN(C(=O)C2CC(=O)N(c3ccc(OC)cc3)C2c2ccc(OC)cc2)CC1", "note": "(stereo unspecified)", "cytotoxicity": "-8.1% (inactive)"}
{"compound": "Cc1cc(C)c(S(=O)(=O)N2CCN(CCO)CC2)c(C)c1", "cytotoxicity": "-4.9% (inactive)"}
{"compound": "O=S(=O)(Nc1ccc2oc(-c3ccccc3)nc2c1)c1ccccc1", "cytotoxicity": "15.5% (inactive)"}
{"compound": "CCCn1c(N)c(C(=O)CSc2nnc(-c3ccco3)n2Cc2ccccc2)c(=O)[nH]c1=O", "cytotoxicity": "-9.1% (inactive)"}
{"compound": "O=C(NC1CCCCCCC1)c1c(O)c2ccccc2[nH]c1=O", "cytotoxicity": "-19.1% (inactive)"}
{"compound": "COc1cc(C2C(C#N)=C(C)NC3=C2C(=O)CC(C)(C)C3)ccc1O", "note": "(stereo unspecified)", "cytotoxicity": "-10.6% (inactive)"}
{"compound": "COc1cccc(C2=Nn3c(nnc3-c3ccccc3O)SC2)c1", "cytotoxicity": "-11.6% (inactive)"}
{"compound": "CCOC(=O)CCCCNCc1ccccc1", "cytotoxicity": "-6.1% (inactive)"}
{"compound": "CCC(Sc1nc2cc3c(cc2c(=O)n1Cc1ccco1)OCO3)C(=O)Nc1ccccc1OC", "note": "(stereo unspecified)", "cytotoxicity": "-11.9% (inactive)"}
{"compound": "COc1ccc(CCNc2ncnc3[nH]ncc23)cc1OC", "cytotoxicity": "-5.5% (inactive)"}
{"compound": "CCn1c(SCC(=O)c2cc(OC)ccc2OC)nnc1C1CC1", "cytotoxicity": "4.1% (inactive)"}
{"compound": "O=C(CSc1nnc(-c2c[nH]c3ccccc23)o1)N(Cc1ccccc1)c1ccc(F)cc1", "cytotoxicity": "53.4% (active)"}
{"compound": "COc1ccccc1N1CCN(C(=O)c2nn(-c3ccccc3OC)c(=O)c3ccccc23)CC1", "cytotoxicity": "4.9% (inactive)"}
{"compound": "C=CCn1cnc2c(c1=O)c1nc3ccccc3nc1n2-c1ccccc1", "cytotoxicity": "-1.9% (inactive)"}
{"compound": "CC(C)CC(=O)Nc1ncnc2c1C(=O)CC(C)(C)C2", "cytotoxicity": "-2.6% (inactive)"}
{"compound": "COCCCn1c(SCC(=O)N2CCCCC2C)nnc1-c1ccco1", "note": "(stereo unspecified)", "cytotoxicity": "-0.2% (inactive)"}
{"compound": "CC(C)C(CC(=O)N1CCCCC1)C1CCOC(C)(C)C1", "note": "(stereo unspecified)", "cytotoxicity": "-5.8% (inactive)"}
{"compound": "O=C(NCc1ccco1)c1cccnc1-c1nc2ccccc2s1", "cytotoxicity": "0% (inactive)"}
{"compound": "Cc1ccc(-c2cc(-c3ccc(F)cc3)nc(N)c2C#N)o1", "cytotoxicity": "4.4% (inactive)"}
{"compound": "C=CCn1cnc2c(c1=O)c1nc3ccccc3nc1n2-c1ccc(Cl)cc1", "cytotoxicity": "0.8% (inactive)"}
{"compound": "CCCn1c(C)nc2c(c1=O)c1nc3ccccc3nc1n2CCC1=CCCCC1", "cytotoxicity": "16.1% (inactive)"}
{"compound": "CCOC(=O)N1CCN(C(=O)c2c(O)c3cccc4c3n(c2=O)CC4)CC1", "cytotoxicity": "-3% (inactive)"}
{"compound": "O=C(CNC(=O)c1ccco1)OCc1ccc(Cl)cc1", "cytotoxicity": "-3% (inactive)"}
{"compound": "CCCCS(=O)(=O)/C=C\\C=C/S(=O)(=O)CCCC", "cytotoxicity": "112% (active)"}
{"compound": "CC(C)Cn1c(Br)nc2c1c(=O)n(CCC#N)c(=O)n2C", "cytotoxicity": "-5.5% (inactive)"}
{"compound": "c1coc(-c2nc3nc4ccccc4n3nc2-c2ccco2)c1", "cytotoxicity": "67.4% (active)"}
{"compound": "O=C(COc1nncc2ccccc12)NCCC1=CCCCC1", "cytotoxicity": "-7.1% (inactive)"}
{"compound": "CCc1cc(C(=O)Cc2cnn(-c3ccccc3)c2)c(O)cc1O", "cytotoxicity": "6.7% (inactive)"}
{"compound": "CC(C)(C)NC(=O)c1ccc2nccnc2c1", "cytotoxicity": "12.3% (inactive)"}
{"compound": "CN(C)CCCN1c2ccccc2CCc2ccc(Cl)cc21", "cytotoxicity": "47.6% (inactive)"}
{"compound": "COc1cc(Cl)c(C)cc1NC(=O)CSc1nnc(-c2ccccn2)n1Cc1ccco1", "cytotoxicity": "-4.6% (inactive)"}
{"compound": "Fc1ccc2[nH]c3c(N4CCN(C5CCCCC5)CC4)ncnc3c2c1", "cytotoxicity": "23.3% (inactive)"}
{"compound": "Cc1cc2ccccc2c(=O)[nH]1", "cytotoxicity": "3% (inactive)"}
{"compound": "CCOC(=O)CSC1=C(C#N)C(c2ccco2)C(C(=O)OCc2ccccc2)=C(C)N1", "note": "(stereo unspecified)", "cytotoxicity": "61% (active)"}
{"compound": "Cc1ccc(C(=O)CSc2nnc(CNc3ccc(C)cc3C)n2Cc2ccco2)cc1", "cytotoxicity": "30.1% (inactive)"}
{"compound": "CC(C)(C)OC(=O)N1CCC[C@@H]1C(=O)N1CCC(C(=O)O)CC1", "cytotoxicity": "8.3% (inactive)"}
{"compound": "CC1CCCN(S(=O)(=O)c2cccc(-c3cn4cccnc4n3)c2)C1", "note": "(stereo unspecified)", "cytotoxicity": "-3% (inactive)"}
{"compound": "COCCn1c(SCC(=O)N2CCCCC2)nc2ccccc2c1=O", "cytotoxicity": "4.9% (inactive)"}
{"compound": "CCC(C)OC(=O)c1[nH]c2c(c1C)C(=O)CC(c1ccc(N(C)C)cc1)C2", "note": "(stereo unspecified)", "cytotoxicity": "4.6% (inactive)"}
{"compound": "COc1ccc(C2CC(c3cc(Br)ccc3F)n3nnnc3N2)cc1", "note": "(stereo unspecified)", "cytotoxicity": "1.9% (inactive)"}
{"compound": "COC(=O)c1ccccc1NS(=O)(=O)c1ccc2c3c(cccc13)C(=O)N2", "cytotoxicity": "20.3% (inactive)"}
{"compound": "CCSC(SCC)[C@H](O)[C@@H](O)[C@H](O)[C@H](O)CO", "cytotoxicity": "-20.9% (inactive)"}
{"compound": "CCOC(=O)c1c(C)noc1CP(=O)(c1ccccc1)c1ccccc1", "cytotoxicity": "2.6% (inactive)"}
{"compound": "COC(=O)C1C(=O)C2=C(CC1C)NC(=O)CC2c1ccc(O)c(OC)c1", "note": "(stereo unspecified)", "cytotoxicity": "-9.5% (inactive)"}
{"compound": "COc1ccccc1NC(=O)CSc1nnc(C)n1Cc1ccccc1", "cytotoxicity": "-12.1% (inactive)"}
{"compound": "COc1ccc(OC)c(Nc2cc(C)nc3ccccc23)c1", "cytotoxicity": "1.1% (inactive)"}
{"compound": "Cc1cc(O)ccc1Nc1nc(-c2sc(N)nc2C)cs1", "cytotoxicity": "13% (inactive)"}
{"compound": "COC(=O)c1ccc(CSc2nnc(NCc3ccccc3)s2)o1", "cytotoxicity": "-2.2% (inactive)"}
{"compound": "COc1ccc(N(CC(=O)N2CCc3ccccc32)S(=O)(=O)c2c(C)noc2C)cc1", "cytotoxicity": "2% (inactive)"}
{"compound": "OCCN(CC(O)Cn1ccc2ccccc21)CC(O)Cn1ccc2ccccc21", "note": "(stereo unspecified)", "cytotoxicity": "29.1% (inactive)"}
{"compound": "CN=CC1=C(O)c2ccccc2C1=O", "cytotoxicity": "-1.7% (inactive)"}
{"compound": "CCN1CCN(CC(=O)n2c3c(c4ccccc42)CC(C)CC3)CC1", "note": "(stereo unspecified)", "cytotoxicity": "16.2% (inactive)"}
{"compound": "O=C(Nc1ccc2oc(=O)ccc2c1)c1cccnc1", "cytotoxicity": "7.9% (inactive)"}
{"compound": "CC(=O)OC1CC2(C)C(=O)CCC2C2CCc3cc(O)ccc3C12", "note": "(stereo unspecified)", "cytotoxicity": "-12.1% (inactive)"}
{"compound": "O=S(=O)(Nc1ncnc2sc3c(c12)CCC3)c1ccc(Cl)s1", "cytotoxicity": "50.7% (active)"}
{"compound": "NC(=O)CSc1nc2ccccc2n1-c1ccccc1", "cytotoxicity": "8.7% (inactive)"}
{"compound": "O=c1oc(-c2cc3ccccc3o2)nc2sc3c(c12)CCCC3", "cytotoxicity": "57.9% (active)"}
{"compound": "O=C(NCCCN1CCN(c2ccccc2F)CC1)Nc1ccc(F)cc1", "cytotoxicity": "-10.3% (inactive)"}
{"compound": "CN(Cc1ccccc1)C(=O)C1CCN(Cc2ccc(F)cc2)CC1", "cytotoxicity": "8.6% (inactive)"}
{"compound": "COCCn1c(N)c(C(=O)NCC2CCCO2)c2nc3ccccc3nc21", "note": "(stereo unspecified)", "cytotoxicity": "15.6% (inactive)"}
{"compound": "Cc1ccc2c(c1)c1c3n2CC(=C2C(=O)OC(C)(C)OC2=O)NC3CCC1", "note": "(stereo unspecified)", "cytotoxicity": "33.1% (inactive)"}
{"compound": "O=C(CCN1C(=O)COc2ccccc21)NCCN1CCN(c2ccccc2F)CC1", "cytotoxicity": "2% (inactive)"}
{"compound": "O=C(Cn1c(=O)sc2ccccc21)Nc1ccccc1C(=O)O", "cytotoxicity": "18.1% (inactive)"}
{"compound": "CCOc1cc(C(=O)N2CCc3cc(OC)c(OC)cc3C2)ccc1OC(F)F", "cytotoxicity": "89.4% (active)"}
{"compound": "COc1ccccc1CN(Cc1ccco1)S(=O)(=O)c1ccc(-n2cnnn2)c(OC)c1", "cytotoxicity": "20.8% (inactive)"}
{"compound": "CCOc1ccc(C2CC(=O)NC(SCC(=O)OC)=C2C#N)cc1", "note": "(stereo unspecified)", "cytotoxicity": "-6.5% (inactive)"}
{"compound": "CN(C)/C=C1/Sc2ccccc2C1=O", "cytotoxicity": "-18.3% (inactive)"}
{"compound": "CCCOC(=O)C1=C(C)NC2=C(C(=O)C(C(=O)OC)C(C)C2)C1c1ccc(N(CC)CC)cc1", "note": "(stereo unspecified)", "cytotoxicity": "-15.1% (inactive)"}
{"compound": "Cn1c(N2CCN(c3ccccn3)CC2)nc2c1c(=O)n(Cc1ccccc1Cl)c(=O)n2C", "cytotoxicity": "3.4% (inactive)"}
{"compound": "COc1ccc(OC)c(S(=O)(=O)N2CCc3ccccc32)c1", "cytotoxicity": "18.5% (inactive)"}
{"compound": "O=C(COc1ccc2c(c1)OCO2)Nc1ccc2c(c1)oc1ccccc12", "cytotoxicity": "2.3% (inactive)"}
{"compound": "CCc1noc(C)c1C(=O)Nc1sc(C(=O)N(C)C)c(C)c1C(=O)OC", "cytotoxicity": "2.3% (inactive)"}
{"compound": "CCNC(=O)C1CC(=O)N(Cc2ccc3c(c2)OCO3)C(=Nc2ccc(F)cc2)S1", "note": "(stereo unspecified)", "cytotoxicity": "62.1% (active)"}
{"compound": "O=C(Cc1cccs1)NCc1ccc2c(c1)OCO2", "cytotoxicity": "-5.9% (inactive)"}
{"compound": "C=CCn1c(SCC(=O)NC(=O)NCc2ccco2)nc2sc(CC)cc2c1=O", "cytotoxicity": "63.4% (active)"}
{"compound": "CCOC(=O)C1=C(CSc2nc(C)ccc2C#N)OC(N)=C(C#N)C1c1cccc(OC)c1OC", "note": "(stereo unspecified)", "cytotoxicity": "57.6% (active)"}
{"compound": "CCCC(=O)NCCc1nc2ccccc2n1C", "cytotoxicity": "-5.4% (inactive)"}
{"compound": "CSc1nc(NCc2ccco2)c2c3c(sc2n1)CN(C)CC3", "cytotoxicity": "-5.3% (inactive)"}
{"compound": "CCN(CC)CCNc1nc(-c2ccco2)c2c(c1C#N)CC(C)(C)OC2", "cytotoxicity": "-15.7% (inactive)"}
{"compound": "CCN(CC)c1ccc2c(c1)OC(N)=C(C#N)C2c1cccnc1", "note": "(stereo unspecified)", "cytotoxicity": "70.8% (active)"}
{"compound": "CC(=O)Nc1ccc(NC(=O)c2ccccc2F)cc1", "cytotoxicity": "8.8% (inactive)"}
{"compound": "Cc1nnc(SCC(=O)Nc2ncc(Cc3ccc(F)cc3)s2)n1N", "cytotoxicity": "-4.8% (inactive)"}
